Bioassay records from PubChem BioAssay.
Sampled rows, rich in hits. Any-hit rate of the full collection: about 2%.
Shn3 inh set2 – reduction of Shn3 3'UTR firefly luciferase signal, primary screen, Schnurri-3 inhibitor project, cell-based, Clone20 osteoblasts, set 2 | AID 588674, 2011 | inhibition, % at 12.5 µM | 0.52% of 360,000 active | Clone20 osteoblast Shn3 3'UTR firefly luciferase, 24 h;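 active = mean inhibition of at least 75% with every replicate also reaching 75%; inconclusive = mean inhibition at least 75% but some replicate below; inactive = mean inhibition below 75%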;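 note: 0% = median of neutral control wells and 100% = pilot-screen positive control compound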
LGR2 antag – inhibitors of bursicon-induced LGR2 CRE-luciferase signal, primary screen, cell-based, HEK293, CRE-luciferase reporter, bursicon stimulation; Drosophila bursicon receptor LGR2 (rickets); bursicon-stimulated, 4 h; inhibition, % at 9.99 µM; 0.35% of 380,000 active;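 active = drop in luminescence signal, shown as inhibition above about 50% in the replicate tests, limit read from the data, passing the limit was not always enough; inconclusive = probably only some replicates passing the limit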;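 note: agonist challenge used bursicon conditioned medium at about half maximal strength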
KKLEB cytotox – cytotoxicity in KKLEB CF airway cells, primary screen, cytotoxicity control for CF NF-kB inhibitor project, cell-based, uHTS, fluorescence assay plates. AID 602141, 2011. 0.36% of 360,000 active. KKLEB CF airway cells viability, ATPlite luminescence, overnight; stronger effect = lower value; cells stimulated with P. aeruginosa culture filtrate. activity change (cytotoxicity), % at 5 µM;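 active = corrected activity change at or below -50% at 5 µM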
EWS-Fli inh – EWS/Fli-driven NR0B1 reporter inhibitors, primary screen, A673 cells, NR0B1 luciferase, luminescence, MLPCN library; viability-normalised; inhibition, % at 12.6 µM; 0.67% of 350,000 active; AID 651661, 2012;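 active = mean inhibition of at least 50% after viability correction, with every replicate also passing that limit; inconclusive = mean reaches 50% but only one of two replicates passes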;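 note: firefly luciferase signal divided by Alamar Blue viability fluorescence both relative to DMSO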
CF NFkB block – inhibitors of PAF-induced NF-kB signaling, primary screen, cell-based, GFP fluorescence, uHTS. KKLEB NF-kB-GFP reporter, GFP fluorescence overnight. inhibition, % at 5 µM. 0.86% of 360,000 active;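 active = at least 50% inhibition at 5 µM, scaled per plate between neutral and stimulator controls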;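 note: PAF is a Pseudomonas aeruginosa culture filtrate used as stimulus; plate controls were PAF-stimulated DMSO wells for no effect and unstimulated DMSO wells for full effect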
PAX8 inh HTS – inhibitors of PAX8-driven TPO luciferase reporter, primary screen, RMG-I cells, single concentration; 1.2% of 360,000 active; inhibition, % at 12.6 µM; AID 652154, 2013; SteadyGlo, 24 h;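 active = mean replicate inhibition at least 60% with every replicate also reaching 60%; inconclusive = only one of the two criteria is met; inactive = mean below 60% and not all replicates reaching 60%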;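 note: luciferase light reporting Pax8 driven TPO promoter activity; plate controls were median of neutral control wells for no effect and mitoxantrone controls for full effect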
An asterisk follows results filed as active; ? = inconclusive; / = no result given.

SMILES | Shn3 inh set2 | LGR2 antag | KKLEB cytotox | EWS-Fli inh | CF NFkB block | PAX8 inh HTS
CC1(C)Cc2ccccc2C2=NNC(=O)C2=N1 | 12.5 | -7.1 | -0.1 | 7.6 | 75.4* | 51.0
CC(C)NC(=S)N/N=C/c1ccc2c(c1)OCCO2 | -88.3 | -8.6 | -2.5 | 82.6* | 19.3 | -4.2
C[C@H]1CN([C@@H](C)CO)C(=O)c2cc(C#CC3CC3)cnc2O[C@@H]1CN(C)Cc1ccncc1 | / | -4.7 | / | -3.0 | / | /
CCOC(=O)c1c(C)[nH]c(C)c1C(=O)CSc1nc2ccccc2n1CC | -2.7 | 7.9 | -6.2 | -29.2 | 6.3 | 1.9
Cc1ccc(C)c(CSc2nc3[nH]ncc3c(=O)[nH]2)c1 | -37.2 | 6.1 | -19.6 | 57.5* | 41.3 | 10.9
CC(=O)N(C)C[C@@H]1Oc2cc(C#Cc3ccccc3)ccc2S(=O)(=O)N([C@H](C)CO)C[C@H]1C | / | 15.8 | / | 2.2 | / | /
Fc1ccc(CNc2ccn3nc(-c4ccccc4)cc3n2)cc1 | -84.2 | / | 11.7 | -96.6 | -67.2 | -174.0
CC(C)N(c1ccccc1)c1ccc(NC(=O)[C@@H]2O[C@H](CO)[C@H](O)[C@H](O)[C@H]2O)cc1 | -2.8 | -27.0 | -7.7 | -11.8 | 13.7 | 0.1
N#CC1=C(N)Oc2ccc3ccccc3c2C1c1cccnc1 (stereo unspecified) | 5.4 | 40.0 | -7.8 | 54.4* | 25.7 | 25.8
O=C(CN1C(=O)c2ccccc2S1(=O)=O)c1ccc2c(c1)OCCO2 | / | 103.2* | -4.1 | 86.1* | 5.6 | 104.7*
CCOc1ccc(N2C(=O)CC(Sc3nnnn3-c3ccccc3)C2=O)cc1 (stereo unspecified) | 92.4* | -3.6 | 0.8 | -3.5 | 49.1 | 13.2
CCCCN1/C(=C/c2cccc[n+]2C)Sc2cc(NC(C)=O)ccc21 | 5.8 | 12.0 | 7.0 | 11.9 | -2.3 | 12.9
CC(=O)Nc1cccc(C(=O)/C=C/c2ccc(C)cc2)c1 | -9.5 | / | -8.3 | 12.0 | 36.3 | 74.8*
O=C(Cc1cccnc1)N1[C@@H](CO)[C@@H](c2ccccc2)[C@@H]1CNCC1CCC1 | / | -4.1 | / | -4.7 | / | -10.4
CC(NC(=O)c1ccc([N+](=O)[O-])o1)C12CC3CC(CC(C3)C1)C2 (stereo unspecified) | 50.6 | 14.7 | -70.3* | 18.1 | 99.6* | 66.5*
CCN(CC)c1ccc(/C=C(\C#N)c2ccccn2)cc1 | 34.9 | / | -50.3* | / | -10.6 | /
COc1ccc([C@H]2CC(=O)C=C(c3cc(Br)ccc3OC)C2)cc1 | -1.9 | 11.7 | -28.4 | 26.2 | 37.4 | 29.8
COc1ccccc1/C=C/C1(C(=O)NC2CCCC2)CC(=O)N1c1ccc(F)cc1 (stereo unspecified) | 2.6 | / | -76.9* | / | 80.1* | /
CCOC(=O)C1=C(C)N(CCCC(=O)O)C(=O)NC1c1ccc2ccccc2c1 (stereo unspecified) | 86.1* | -0.6 | -0.2 | -1.9 | 19.0 | 2.7
CC(C)C(=O)NC(c1ccc(N(C)C)cc1)c1c(O)ccc2ccccc12 (stereo unspecified) | / | 1.6 | -4.0 | -6.7 | -2.4 | 13.7
COc1cccc(C#Cc2ccc([C@@H]3[C@@H](C#N)N(C(=O)C4CCCCC4)[C@H]3CO)cc2)c1 | / | 0.5 | / | 1.1 | / | 77.2*
CCCNC(=O)N1CC2(CN(Cc3ccncc3)C2)c2c(n(C)c3cc(OC)ccc23)[C@@H]1CO | / | -11.4 | / | -3.0 | / | /
C=CC[C@@H](CC(=O)N(CCO)Cc1ccccc1)C(=O)N[C@@H](COC(=O)[C@@H](CC=C)CC(=O)OC(C)(C)C)Cc1c[nH]c2ccccc12 | 1.4 | 27.8 | 2.3 | 1.7 | 10.9 | 63.2*
CCOc1ccc(S(=O)(=O)N2CCN=C2c2ccccc2)cc1 | -14.9 | 16.4 | -18.2 | 54.6* | 0.4 | /
Cc1cc(NC(=O)CSc2nc(-c3cccs3)cc(C(F)(F)F)n2)no1 | 31.1 | 8.1 | -24.3 | / | 28.7 | /
SMILES | Shn3 inh set2 | LGR2 antag | KKLEB cytotox | EWS-Fli inh | CF NFkB block | PAX8 inh HTS
O=C(NC1CCC1)[C@@H]1[C@@H](CO)[C@@H]2Cn3c(ccc(-c4ccccc4)c3=O)[C@H]1N2Cc1cocn1 | / | 2.6 | / | 4.0 | / | 0.8
C(/C=C/c1ccccn1)=C\c1ccccc1 | -149.0 | 75.7* | -1.8 | -78.4 | -20.8 | -155.8
CS(=O)(=O)c1nc(-c2ccc(F)cc2)cc(C(F)(F)F)n1 | 89.1* | 37.3 | -96.5* | 34.4 | 91.6* | 39.8
Clc1ccc(-c2c[n+](Cc3ccc(Cl)cc3Cl)c3n2CCCCC3)cc1 | 46.8 | 1.4 | -21.5 | 7.5 | 19.1 | 22.0
CC(C)(C)c1ccccc1NC(=O)c1ccc2c(c1)SC1=NS(=O)(=O)CCN12 | 9.1 | -1.3 | -2.1 | 5.8 | -15.0 | 16.3
COc1ccc(NC(=O)/C(Cl)=C(/Cl)S(=O)Cc2ccccc2)cn1 (stereo unspecified) | 97.3* | / | -95.4* | / | 88.5* | /
C=C1C(=O)C=C2CN(C(=O)c3ccccc3)[C@@](Cc3ccc(F)cc3)(C(=O)OC)[C@@H]12 | 95.2* | / | -91.2* | / | 75.0* | /
C[C@@H]1CCCCO[C@H](CN(C)S(C)(=O)=O)[C@@H](C)CN([C@@H](C)CO)C(=O)c2cc(NS(=O)(=O)c3cn(C)cn3)ccc2O1 | / | 0.9 | / | -5.3 | / | /
COc1cc(-c2cc(-c3ccccc3)nc(SCC(=O)O)c2C#N)cc(OC)c1OC | -10.4 | -14.1 | 7.8 | 8.4 | -25.4 | 8.3
COc1cc(NC(=O)c2ccc([N+](=O)[O-])o2)ccc1NC(=O)c1ccco1 | 68.2 | -1.5 | -15.3 | / | 9.5 | 89.9*
O=C1CN(S(=O)(=O)Cc2ccccc2)C[C@@H]2[C@@H](c3ccc(C#Cc4ccc(F)cc4)cc3)[C@H](CO)N12 | / | -26.9 | / | -5.8 | / | 53.1
CCCC#Cc1cnc2c(c1)C(=O)N([C@H](C)CO)C[C@@H](C)[C@@H](CN(C)C(=O)CCN1CCCCC1)O2 | / | -0.9 | / | -4.5 | / | -21.8
CCCCCOc1ccc(Br)cc1/C(C)=N/NC1=NCCN1 | ? | / | -23.3 | / | 51.8* | 81.2*
CCOC(=O)c1nc2sc(C)c(C)c2c(=O)[nH]1 | -6.4 | -3.1 | 3.4 | -11.2 | -5.6 | /
O=C(CSc1nnc(NC(=O)c2ccc(S(=O)(=O)N3CCOCC3)cc2)s1)Nc1ccccc1C(F)(F)F | 8.1 | -7.9 | 2.0 | 0.8 | 6.2 | 69.1*
